Experimental data taken from PubChem BioAssay (Tox21).
Records with an inconclusive call do not appear. Activity calls are given as the source filed them. Unless noted, calls follow the shape of the dose curve; as a rule, active = well fitted curve in the direction sought with a large enough effect in the repeat runs; inconclusive = weak or mixed curves; inactive = no such curve, though single readings can be large; an effect the other way counts as inactive or inconclusive.

Experiments:
[1] = qHTS RealTime-Glo MT Cell Viability Assay in HEK293 cells - 24 hour (AID 1224886); also: top concentration of the series differs between compounds; nearly all actives have a fitted effect of over 50% in size
Procedure, shortened: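 Viability tracked continuously by luminescence as live cells reduce a prosubstrate for NanoLuc; HEK293 cells preincubated 5 h, compound-treated at 37 C, and read at 0, 8, 16, 24, 32 and 40 h.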

[2] = qHTS RealTime-Glo MT Cell Viability Assay in HEK293 cells - 8 hour (AID 1224887); also: top concentration of the series differs between compounds; nearly all actives have a fitted effect of over 50% in size
Procedure, shortened: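 Luminescence, which tracks viable cell number through reduction of the prosubstrate to a NanoLuc substrate, was read over continuous 37 C culture. Cells (600/well) were premixed with reagent and rested 5 h before 23 nL of compound in DMSO was pinned.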

[3] = A CellTox Green Cytotoxicity Assay to monitor cytotoxicity in HEK293 cells - 16 hour (AID 1224888); also: nearly all actives have a fitted effect of over 35% in size; also: potency is read from the fitted curve at half-maximal effect
Procedure, shortened: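 Fluorescence from a DNA-binding dye excluded by viable cells was measured repeatedly in the same HEK293 wells (600 cells/well) during continuous compound exposure at 37 C. Each assay gives one read point: 0, 8, 16, 24, 32 or 40 h.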

[4] = qHTS RealTime-Glo MT Cell Viability Assay in HepG2 cells - 0 hour (AID 1224889); also: nearly all actives have a fitted effect of over 50% in size
Procedure, shortened: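 Viability was tracked continuously by NanoLuc luminescence from prosubstrate reduced by living HepG2 cells, at successive time points over 40 h of compound exposure. Cells with reagent were preincubated 5 h at 37 °C before compound addition.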

[5] = A CellTox Green Cytotoxicity Assay to monitor cytotoxicity in HepG2 cells - 8 hour (AID 1224890); also: nearly all actives have a fitted effect of over 45% in size; also: potency is read from the fitted curve at half-maximal effect
Procedure, shortened: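 Real-time cytotoxicity: fluorescence of a cell-impermeant cyanine dye binding DNA of dead HepG2 cells, measured repeatedly (0–40 h) during compound exposure at 37 C. Cells seeded 600/well with reagent, dosed after 5 h.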

[6] = qHTS assay to identify small molecule antagonists of the estrogen receptor alpha (ER-alpha) signaling pathway using the BG1 cell line in the presence of 0.1 nM 17-beta-estradiol - cell viability counter screen (AID 1259241); also: nearly all actives have a fitted effect of over 40% in size
Procedure, shortened: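 VM7Luc4E2 cells (endogenous ER-alpha, 4×ERE-luciferase), hormone-starved 5 days in charcoal-stripped FBS, were treated with compounds plus 0.1 nM 17beta-estradiol for 22 hr at 37C; viability read in same wells as CellTiter-Fluor live-cell protease fluorescence.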

[7] = qHTS assay to identify small molecule antagonists of the androgen receptor (AR) signaling pathway using the MDA cell line in the presence of 0.5 nM R1881 - cell viability counter screen (AID 1259242); also: nearly all actives have a fitted effect of over 45% in size
Procedure, shortened: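 Live-cell protease activity was measured by CellTiter-Fluor fluorescence after 30 min. Before that, MDA-kb2 MMTV-luciferase cells had 16 hr at 37C without CO2, exposed to test compounds and 0.5 nM R1881 final.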

[8] = qHTS assay to identify small molecule HDAC inhibitors (AID 1259364); also: top concentration of the series differs between compounds; nearly all actives have a fitted effect of over 45% in size
Procedure, shortened: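 Luminescence read after 30 min room-temperature HDAC-Glo incubation measures cellular class I/II HDAC activity. Compounds were applied for 2 hr at 37 C to HCT-116 wild-type cells seeded the day before.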

[9] = qHTS assay to identify small molecule HDAC inhibitors - cell viability counter screen (AID 1259365); also: series mostly up to about 92 µM; nearly all actives have a fitted effect of over 50% in size
Procedure, shortened: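 Wild-type HCT-116 cells were seeded at 1,500 per well, incubated overnight at 37 C, then exposed to compounds in DMSO for 2hr. Viability was read by CellTiter-Glo luminescence after 30min at room temperature.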

[10] = qHTS assay to identify small molecule agonists of the sonic hedgehog signaling (Shh) pathway - cell viability counter screen (AID 1259366); also: nearly all actives have a fitted effect of over 50% in size
Procedure, shortened: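 NIH/3T3-derived 3T3 Gli1-Luc cells (stable Gli1-responsive firefly luciferase reporter) were seeded, rested 4 hr at 37 C/5% CO2, then exposed to compounds in DMSO for 24 hr; viability was read by CellTiter-Fluor fluorescence in the same wells.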

[11] = qHTS assay to identify small molecule agonists of the sonic hedgehog signaling (Shh) pathway (AID 1259368; calls by dose curve; also: series mostly up to about 92 µM; nearly all actives have a fitted effect of over 15% in size)
Procedure, shortened: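 Luminescence was read after 30 min at room temperature with luciferase reagent. Before that, 3T3Gli1-Luc cells (NIH/3T3 clone, stable Gli1-Luc reporter; 2,000/well) were exposed to compounds for 24 hr at 37C, 5% CO2, compounds being added 4 hr post-plating.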

[12] = qHTS assay to identify small molecule antagonists of the sonic hedgehog signaling (Shh) pathway (AID 1259369; calls by dose curve; also: nearly all actives have a fitted effect of over 45% in size)
Procedure, shortened: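 Antagonist mode: compound added to 3T3 Gli1-Luc cells followed by conditioned-medium stimulation, 24 h at 37 C, 5% CO2. Inhibition taken as loss of Gli1-driven luciferase luminescence.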

[13] = molecular target: Estrogen receptor beta (Homo sapiens) (UniProt Q92731); assay: qHTS assay to identify small molecule agonists of the estrogen receptor beta (ER-beta) signaling pathway (AID 1259377; active = well fitted activation curve with a large enough effect in the signal ratio in the repeat runs, not every such curve was filed as active; the % refers to the signal ratio)
Sequence of Estrogen receptor beta (Homo sapiens) (Q92731 whole entry, looked up): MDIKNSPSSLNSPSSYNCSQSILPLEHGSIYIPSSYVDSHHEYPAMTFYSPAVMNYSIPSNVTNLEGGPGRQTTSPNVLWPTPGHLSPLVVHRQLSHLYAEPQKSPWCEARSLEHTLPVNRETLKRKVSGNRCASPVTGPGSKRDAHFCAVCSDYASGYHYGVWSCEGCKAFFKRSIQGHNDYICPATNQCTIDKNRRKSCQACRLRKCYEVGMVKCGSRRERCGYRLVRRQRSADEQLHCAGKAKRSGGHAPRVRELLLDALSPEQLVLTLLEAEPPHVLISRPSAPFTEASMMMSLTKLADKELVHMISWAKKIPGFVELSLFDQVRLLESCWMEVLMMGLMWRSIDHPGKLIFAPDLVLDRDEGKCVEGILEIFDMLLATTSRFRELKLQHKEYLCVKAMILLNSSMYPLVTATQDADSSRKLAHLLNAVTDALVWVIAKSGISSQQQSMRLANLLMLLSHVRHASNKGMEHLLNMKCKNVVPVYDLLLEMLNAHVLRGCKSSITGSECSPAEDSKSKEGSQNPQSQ
Procedure, shortened: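 ER-beta-UAS-bla HEK293T (GripTite) cells carrying a UAS-driven beta-lactamase reporter, in medium with 2% charcoal-stripped FBS, were exposed to compounds for 16 hr at 37C; LiveBLAzer B/G FRET substrate was then added and fluorescence read after 2 hours at room temperature.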

[14] = molecular target: Estrogen receptor beta (Homo sapiens) (UniProt Q92731); assay: qHTS assay to identify small molecule antagonists of the estrogen receptor beta (ER-beta) signaling pathway (AID 1259378; active = well fitted inhibition curve with a large enough effect in the signal ratio in the repeat runs, not every such curve was filed as active; the % refers to the signal ratio)
Procedure, shortened: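 ER-beta-UAS-bla HEK293T cells in 2% charcoal-stripped FBS medium treated with compound plus 1nM final 17-beta-estradiol for 16 hr at 37C. Beta-lactamase reporter read by FRET substrate fluorescence after 2 hours at room temperature.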

[15] = qHTS assay to identify small molecule agonists of the androgen receptor (AR) signaling pathway in the presence of an antagonist - cell viability counter screen (AID 1259379);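 also: MDA-kb2 human breast cancer cells carrying an MMTV luciferase reporter; series mostly up to about 92 µM; nearly all actives have a fitted effect of over 25% in size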
Procedure, shortened: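 Cytotoxicity counter-screen run in the same wells as the nilutamide-challenged (3.0 µM final) AR agonist assay in MDA-kb2 cells. Compounds tested at 15 concentrations for 16 h, 37 °C without CO2; CellTiter-Fluor fluorescence read.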

[16] = molecular target: Estrogen receptor (Homo sapiens) (UniProt P03372); assay: qHTS assay to identify small molecule antagonists of the estrogen receptor alpha (ER-alpha) signaling pathway using the BG1 cell line in the presence of 0.1 nM 17-beta-estradiol (AID 1259244); also: nearly all actives have a fitted effect of over 50% in size
Sequence of Estrogen receptor (Homo sapiens) (P03372 whole entry, looked up): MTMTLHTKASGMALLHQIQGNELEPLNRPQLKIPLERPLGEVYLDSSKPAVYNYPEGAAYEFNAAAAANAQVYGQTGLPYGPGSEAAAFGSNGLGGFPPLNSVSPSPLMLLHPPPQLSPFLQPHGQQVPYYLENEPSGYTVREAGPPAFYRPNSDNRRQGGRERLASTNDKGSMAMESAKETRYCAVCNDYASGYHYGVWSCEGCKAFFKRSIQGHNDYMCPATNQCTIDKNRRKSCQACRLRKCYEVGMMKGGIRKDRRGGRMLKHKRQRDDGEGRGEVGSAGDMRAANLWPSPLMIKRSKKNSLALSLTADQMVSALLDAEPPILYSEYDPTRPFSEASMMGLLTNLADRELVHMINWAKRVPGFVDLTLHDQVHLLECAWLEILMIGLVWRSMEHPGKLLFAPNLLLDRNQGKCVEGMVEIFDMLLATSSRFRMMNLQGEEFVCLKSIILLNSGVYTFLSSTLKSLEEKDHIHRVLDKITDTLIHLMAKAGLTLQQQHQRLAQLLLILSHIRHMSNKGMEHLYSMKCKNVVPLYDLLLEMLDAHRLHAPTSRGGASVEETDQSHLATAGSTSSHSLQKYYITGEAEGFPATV
Procedure, shortened: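 Luciferase luminescence (ONE-Glo, 30 min at room temperature) was read after 22 hr at 37C exposure to compounds plus 17beta-estradiol at 0.1 nM final. Cells were VM7Luc4E2 with endogenous ER-alpha and an ERE-driven luciferase, pre-cultured 5 days in hormone-depleted medium.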

[17] = qHTS assay to identify small molecule antagonists of the sonic hedgehog signaling (Shh) pathway - cell viability counter screen (AID 1259367); also: nearly all actives have a fitted effect of over 55% in size
Procedure, shortened: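 Fluorescence read-out (CellTiter-Fluor, 1 hr at 37C) taken after 23 hr compound treatment of 3T3 Gli1-Luc cells stimulated with conditioned medium. Cells were seeded at 2,000 per well and pre-incubated 4 hr.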

[18] = qHTS assay to identify small molecule agonists of the estrogen receptor beta (ER-beta) signaling pathway - cell viability counter screen (AID 1259380); also: nearly all actives have a fitted effect of over 30% in size
Procedure, shortened: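 Cell viability counter screen: CellTiter-Glo luminescence (30 min, room temperature) measured in the same wells as the beta-lactamase readout, after 16 hr compound exposure at 37C of ER-beta-bla HEK293T cells in 2% charcoal-stripped FBS medium.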

[19] = qHTS assay to identify small molecule phospholipidosis (PLD) inducers (AID 1259344; active = well fitted curve in the direction sought with a large enough effect; an effect the other way counts as inactive or inconclusive)
Procedure, shortened: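 Read-out is LipidTOX Red fluorescence (ex 595/em 615) imaged in HepG2 cells after 24 h compound exposure at 37 C, with Hoechst nuclear counterstain (ex 352/em 461) allowing per-cell normalisation.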
% is scaled to controls: 0 for no effect and ±100 for the full control effect.

CCOc1ccc(NC(=O)OC(C)C)cc1OCC
inactive: Potency [1] | Potency [2] | Potency [3] | Potency [4] | Potency [5] | Potency [6] | Potency [7] | Potency [8] | outcome [9] | Potency [10] | outcome [11] | Potency [12] | Potency [13] | outcome [14] | Potency [15]

O=C(/C=C/c1ccccc1)NCCO
inactive: Potency [1] | Potency [2] | Potency [4] | Potency [6] | Potency [7] | Potency [16] | Potency [17] | outcome [11] | Potency [12] | Potency [13] | outcome [14] | Potency [15]
active: Potency [3] 8.49 µM | Potency [5] 10.7 µM

CCCCOC(=O)C(C)OC(=O)CCC (configuration not stated)
inactive: Potency [1] | Potency [2] | Potency [3] | Potency [4] | Potency [5] | Potency [6] | Potency [7] | Potency [8] | outcome [9] | Potency [17] | outcome [11] | Potency [12] | Potency [13] | outcome [14] | Potency [15] | outcome [18]

CC(C)COC(=O)CC(C(=O)OCC(C)C)S(=O)(=O)O (configuration not stated)
inactive: Potency [1] | Potency [2] | Potency [3] | Potency [4] | Potency [5] | Potency [6] | Potency [7] | Potency [8] | outcome [9] | Potency [10] | Potency [17] | outcome [11] | Potency [12] | Potency [13] | outcome [14] | Potency [15] | outcome [18]

CC(CC(=O)O)CC(C)(C)C (configuration not stated)
inactive: Potency [1] | Potency [2] | Potency [3] | Potency [4] | Potency [5] | Potency [6] | Potency [7] | Potency [8] | outcome [9] | Potency [10] | Potency [17] | outcome [11] | Potency [12] | Potency [13] | outcome [14] | Potency [15] | outcome [18]

Nc1ccc(/C=C/c2ccc(N)cc2S(=O)(=O)O)c(S(=O)(=O)O)c1
inactive: activity change, negative = cytotoxicity [1] 1.86% [at 0.29 µM] | activity change, negative = cytotoxicity [2] 0.0792% [at 0.29 µM] | activity change [3] 0.863% [at 0.29 µM, active compounds read high] | activity change, negative = cytotoxicity [4] 2.99% [at 0.29 µM] | cytotoxicity increase [5] -4.57% [at 0.29 µM] | activity change, negative = cytotoxicity [6] -1.15% [at 0.349 µM] | viability change, negative = cytotoxic [7] 2% [at 0.349 µM] | outcome [19] | activity change, negative = inhibition [8] 6.62% [at 0.349 µM] | activity change, negative = cytotoxicity [9] 0.175% [at 0.349 µM] | viability change, negative = cytotoxic [10] 0.832% [at 0.349 µM] | viability change, negative = cytotoxic [17] 1.69% [at 0.349 µM] | activity change [11] -0.943% [at 0.349 µM] | activity change, negative = inhibition [12] 1.08% [at 0.349 µM] | activity change, negative = cytotoxicity [18] 1.15% [at 0.349 µM]

OC[C@@H](O)[C@H](O)[C@@H](O)[C@@H](O)CO
inactive: Potency [1] | Potency [2] | Potency [3] | Potency [4] | Potency [5] | Potency [6] | Potency [7] | Potency [8] | outcome [9] | Potency [10] | outcome [11] | Potency [12] | Potency [15] | outcome [18]

O=C1NC2NC(=O)NC2N1 (configuration not stated)
inactive: Potency [1] | Potency [2] | Potency [3] | Potency [4] | Potency [6] | Potency [8] | outcome [9] | Potency [10] | Potency [17] | outcome [11] | Potency [12] | Potency [13] | outcome [14] | outcome [18]

Nc1cc(S(=O)(=O)O)ccc1S(=O)(=O)O
inactive: Potency [1] | Potency [2] | Potency [3] | Potency [4] | Potency [6] | Potency [7] | outcome [9] | Potency [10] | Potency [17] | outcome [11] | Potency [12] | Potency [13] | outcome [14] | Potency [15] | outcome [18]

CCCCCC1CCCC(=O)O1 (configuration not stated)
inactive: Potency [1] | Potency [2] | Potency [3] | Potency [4] | Potency [5] | Potency [6] | Potency [8] | outcome [9] | Potency [10] | outcome [11] | Potency [12] | Potency [13] | outcome [14] | outcome [18]

CCC(=O)c1ccc(O)cc1
inactive: Potency [1] | Potency [2] | Potency [3] | Potency [4] | Potency [6] | Potency [7] | Potency [16] | Potency [8] | outcome [9] | Potency [17] | outcome [11] | Potency [12] | Potency [15] | outcome [18]

CCC1COC(=O)O1 (configuration not stated)
inactive: Potency [1] | Potency [2] | Potency [3] | Potency [4] | Potency [5] | Potency [6] | Potency [16] | Potency [8] | outcome [9] | Potency [10] | Potency [17] | outcome [11] | Potency [12] | outcome [18]

CCCCOC(=O)C(=O)OCCCC
inactive: Potency [1] | Potency [2] | Potency [3] | Potency [4] | Potency [6] | Potency [7] | Potency [8] | outcome [9] | Potency [10] | Potency [17] | Potency [12] | Potency [15] | outcome [18]
